Compounds without any hit were thinned out: in the full panel of roughly 83,000, 20% have a hit.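 Step 1: grow cells in 96-well plates. Step 2: add test compound at a single concentration. Step 3: incubate 48 h. Step 4: record percent growth.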 A number with no mark means an inactive call. Calls of active or inactive are those of the source. The calls were made as follows: active = growth percent below 10; inactive = the rest.
Tested on: NCI-H322M lung
Test: NCI-60 one-dose screen, 48 h (100 = growth as untreated, 0 = no growth, -100 = all killed)
Settings: 10 µM unless noted

**Q.** Which growth does the source give for C[C@H](c1nc2ccc(C#N)cc2[nH]1)[C@H]1CC[C@H]2[C@@H]3CCC4=CC(=O)CC[C@]4(C)[C@H]3CC[C@]12C here?
**A.** 94.4%

**Q.** O=c1cc(C(F)(F)F)c2cc(-c3cc4ccccc4c(=O)o3)c(O)cc2o1 was tested. Which growth did it give?
**A.** 87.6%

**Q.** With Nc1ccc(-c2ccncc2)cc1NC(=O)N1CCCC1 as the compound, how does the growth read?
**A.** 92%

**Q.** COc1cccc(-c2cn3nc(-c4cn(C)c5ccccc45)sc3n2)c1 was tested. Which growth did it give?
**A.** 96.9%

**Q.** For CC(C)(C)c1ccc(S(=O)(=O)Oc2ccc(-c3sc4cc(OS(=O)(=O)c5ccc(C(C)(C)C)cc5)ccc4c3C(=O)c3ccc(OCCN4CCCCC4)cc3)cc2)cc1, which growth is on record?
**A.** 96.1%

**Q.** Which growth does the source give for CCN(CC)CCn1c2ccc(OC)cc2c2sc3cc(O)ccc3c(=O)c21 here?
**A.** 34.2%

**Q.** With C=C1C(=O)O[C@H]2[C@H]1CC/C(COC(=O)NCc1ccc(Cn3c(=O)sn(-c4ccc(I)cc4)c3=O)cc1)=C\CC[C@@]1(C)O[C@@H]21 as the compound, how does the growth read?
**A.** 101%

**Q.** O=C(Nc1nc(Cl)nc(Nc2ccc(N3CCOCC3=O)cc2)n1)c1ccc(Cl)s1 was tested. Which growth did it give?
**A.** 97.8%

**Q.** COc1cc(OC)c2c(=O)c3c(CC=C(C)C)cc(OC)c(O)c3oc2c1 was tested. Which growth did it give?
**A.** 83.7%

**Q.** How did the growth turn out when O=S(=O)(Nc1cc(Sc2nc3ccccc3s2)c(O)c2ccccc12)c1ccc2ccccc2c1 was run?
**A.** 94.9%

**Q.** With Nc1cccc(-c2ccc(COc3ccc(CC4SC(=O)NC4=O)cc3)cc2)c1 (centres undefined) as the compound, how does the growth read?
**A.** 89.6%

**Q.** How did the growth turn out when COc1ccc(-c2nc(SCC(=O)Nc3nc4ccc(C)cc4s3)[nH]c(=O)c2C#N)cc1OC was run?
**A.** 101%

**Q.** For C=C1C(=O)O[C@@H]2C3C(=C(C)CC[C@@H]12)CC1O[C@]13C (some centres undefined), which growth is on record?
**A.** 95.8% [6.75 µM]

**Q.** With COc1cccc(CNc2c3ccccc3nc3ccccc23)c1OC as the compound, how does the growth read?
**A.** 41.6%

**Q.** With Nc1c(Cl)cc(/C=C2\C=Cc3ccccc32)cc1Cl as the compound, how does the growth read?
**A.** 106%

**Q.** For CSc1ccc2c3c(n(C[C@H](O)CO)c(=O)c2c1)-c1ccccc1C3=O, which growth is on record?
**A.** 74.3%

**Q.** For COc1cc(-c2ccc[nH]2)[nH]c1/C=C1\N=C(C)C(CC(=O)OCC(C)(C)C)=C1C, which growth is on record?
**A.** -49.7% (active)

**Q.** How did the growth turn out when Brc1ccc(Nc2nc(Nc3cnc4ccccc4c3)c3[nH]cnc3n2)cc1 was run?
**A.** 105%

**Q.** How did the growth turn out when CS(=O)(=O)Nc1cc(-c2ccc3ncnc(Nc4ccc(F)c(Cl)c4)c3c2)ccc1Cl was run?
**A.** 24.7%

**Q.** Which growth does the source give for CSc1ccc2c3c(n(CCCn4ccnc4)c(=O)c2c1)-c1ccccc1C3=O here?
**A.** 71.7%

**Q.** Which growth does the source give for O=C(/C=C/c1cn(-c2ccccc2)nc1-c1ccccc1)CCC(=O)NO here?
**A.** 106%

**Q.** With O=C(/C=C/c1ccccc1)c1cccc2ccccc12 as the compound, how does the growth read?
**A.** 57.5%

**Q.** With CCOC(=O)/C=C1\S/C(=N\Nc2cc(=O)[nH]c3ccc(Br)cc23)N(c2ccccc2)C1=O as the compound, how does the growth read?
**A.** 90.5%

**Q.** For CC(=O)c1ccc(-n2cc(CN3CCN(c4cc5c(cc4F)c(=O)c(C(=O)O)cn5C4CC4)CC3)nn2)cc1, which growth is on record?
**A.** 89.2%

**Q.** For CS(=O)(=O)Nc1cc(-c2ccc3ncnc(Nc4ccc(OCc5ccccn5)c(Cl)c4)c3c2)cnc1Cl, which growth is on record?
**A.** 9.88% (active)

**Q.** COc1ccc2c(c1)c(-c1nc(-c3ccc4ccccc4c3)cs1)cn2C was tested. Which growth did it give?
**A.** 85.1%

**Q.** CCOC(=O)c1c(C)nc2ccccc2c1/C=C/c1ccc(F)cc1 was tested. Which growth did it give?
**A.** 94.7%

**Q.** CC1(C)N=C(N)N=C(N)N1c1ccc(S(=O)(=O)Nc2nccs2)cc1 was tested. Which growth did it give?
**A.** 104%

**Q.** How did the growth turn out when COC(=O)c1sccc1-c1cc(O)c(C(=O)Nc2ccccc2)s1 was run?
**A.** 93.3%

**Q.** How did the growth turn out when CCOC(=O)NC(=S)n1oc(=O)c2ccccc21 was run?
**A.** 98.8%

**Q.** With O=C1CCC(C(=O)N/N=C/c2cc(F)ccc2F)N1 (centres undefined) as the compound, how does the growth read?
**A.** 99.7%

**Q.** Which growth does the source give for COc1ccccc1/C=C/C(=O)Nc1ccc(F)cc1 here?
**A.** 104%

**Q.** COc1ccc(/C=N/Nc2c3ccccc3nc3ccccc23)cc1 was tested. Which growth did it give?
**A.** 101%

**Q.** For O=[N+]([O-])c1ccccc1Sc1ccccc1[N+](=O)[O-], which growth is on record?
**A.** 91.4%

**Q.** Which growth does the source give for C[C@@H]1CN(c2cnc(C(=O)Nc3cc(F)cc4cccnc34)cn2)C[C@H](C)N1 here?
**A.** 93.1%

**Q.** With CC1(C)CC[C@]23CC[C@]4(C)[C@H](CC[C@@H]5[C@@]6(C)C/C(=C/O)C(=O)C(C)(C)[C@@H]6CC[C@]54C)[C@H]2[C@H]1OC3 as the compound, how does the growth read?
**A.** 105%

**Q.** c1cc(OCCCCCOc2cccc(-c3nc4ccccc4[nH]3)c2)cc(-c2nc3ccccc3[nH]2)c1 was tested. Which growth did it give?
**A.** 23.1%

**Q.** Which growth does the source give for O=CN1N=C(c2cccc(Nc3ccnc4cc(Cl)ccc34)c2)CC1c1ccc(Cl)cc1 (centres undefined) here?
**A.** 59.6%

**Q.** For COc1ccc(/C=C2\c3cc(OC)c(OC)c(OC)c3CC[C@@H]2O)cc1F, which growth is on record?
**A.** 66.3%
